Bioassay records deposited in PubChem by National Center for Advancing Translational Sciences (NCATS).
Rows were chosen to be rich in hits. Some 4% of all compounds tested hit in one or more screens of this group.
D1 PAM – enhances dopamine response at the human D1 receptor | HEK293 TREx D1 cells, calcium flux, dopamine EC20 potentiation | potentiation, % at 10 µM | hit rate 0.036% among 360,000; in the data active = potentiation above about 30%
TRHR enhancer-1 – allosterically enhances the human TRH receptor; TRHR cells, fluo-8 calcium fluorescence, EC20 TRH enhancement; enhancement, % at 2 µM; hit rate 0.66% among 360,000; AID 493056; in the data active = enhancement above about 30%
Target sequence (P34981 whole entry, looked up): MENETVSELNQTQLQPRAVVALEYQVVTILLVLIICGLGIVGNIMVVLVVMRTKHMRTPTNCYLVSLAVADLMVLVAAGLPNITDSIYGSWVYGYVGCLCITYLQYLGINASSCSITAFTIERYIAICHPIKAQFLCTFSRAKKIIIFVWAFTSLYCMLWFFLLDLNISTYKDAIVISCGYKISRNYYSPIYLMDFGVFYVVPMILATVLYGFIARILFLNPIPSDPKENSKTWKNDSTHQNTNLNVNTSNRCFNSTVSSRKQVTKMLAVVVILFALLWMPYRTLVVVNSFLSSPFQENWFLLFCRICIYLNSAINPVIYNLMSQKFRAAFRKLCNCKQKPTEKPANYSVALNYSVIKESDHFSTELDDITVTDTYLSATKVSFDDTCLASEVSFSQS
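Enhancer read-out: after compound pinning and an initial kinetic agonist-mode read, an EC20 of TRH (10 nM final) was injected and fluo-8 calcium signal (Ex 480/Em 530) followed at 1 s/cycle for 100 cycles in TRHR-expressing cells.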
D1 ag – agonists of human D1 dopamine receptor. activation, % at 2 µM. HEK293 T-REx D1 cells, calcium flux, agonist mode. AID 504660. hit rate 1% among 360,000; in the data active = activation above about 30%
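Inducible HEK293 T-REx D1 cells, force-coupled to calcium signalling, were plated at 4000 cells/well with tetracycline and held overnight at 30 C. After no-wash calcium dye loading, compound-evoked calcium rise over 180 s flagged agonists.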
Glioma ERSR ind – inducers of ER stress response in human glioma cells; U87-MG GRP78 promoter luciferase reporter, 16 h; Potency, µM, most hits filed as activators; hit rate 0.02% among 420,000; AID 602332; also: series mostly up to about 76 µM; nearly all actives have a fitted effect of over 35% in size
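Stably transfected U87-MG glioma cells carrying a GRP78-based luciferase sensor; 16 h compound incubation. Luminescence end-point read 10 min after Bright-Glo addition at room temperature.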
D1 antag – human D1 dopamine receptor antagonism; P21728; HEK293 TREx D1 cells, calcium flux, dopamine EC80; hits give low values; activity change, negative = inhibition, % at 10 µM; hit rate 3.2% among 360,000; AID 504652; in the data active = activity change below about -30%
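Allosteric or orthosteric antagonism assessed as attenuation of the calcium response to EC80 dopamine, added 180 s after compound, in induced HEK293 Trex D1 cells loaded with no-wash calcium dye.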
TRHR agonist-1 – TRH receptor (human) agonism | activation, % at 2 µM | TRHR cells, calcium flux fluo-8, FDSS agonist mode | hit rate 0.18% among 360,000 | P34981; in the data active = activation above about 30%
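Agonist-mode FDSS calcium read (Ex 480/Em 530, 1 s cycles) in 1536-well TRHR cells with fluo-8 dye, after 10-cycle baseline and 23 nL compound addition; TRH at EC20 (10 nM final) added afterwards for the enhancer phase.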
TRHR enhancer-2 – confirmation of human TRH receptor allosteric enhancers. shares compounds with TRHR enhancer-1. TRH receptor cell assay, enhancer confirmation qHTS. activity change, negative = inhibition, % at 46.1 µM. 970 tested, under 10 active. AID 493076;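 also: compound effect scored on response to added TRH at EC20 of 10 nM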
TRHR agonist-2 – confirmation of human TRH receptor agonists; shares compounds with TRHR enhancer-1; TRHR-expressing cells, agonist activation read-out; Potency, µM (titrated, usually from 46.1 µM), hits mostly activators; hit rate 8% among 970; also: nearly all actives have a fitted effect of over 75% in size
Hits are given with their value; i = inactive; ? = inconclusive; nt = not tested or not shown. Unless noted, calls follow the shape of the dose curve; as a rule, active = well fitted curve in the direction sought with a large enough effect; inconclusive = small, poorly fitted or top-dose-only effect, or another doubt; inactive = no such curve, though single readings can be large; an effect the other way counts as inactive or inconclusive.

SMILES	D1 PAM	TRHR enhancer-1	D1 ag	Glioma ERSR ind	D1 antag	TRHR agonist-1	TRHR enhancer-2	TRHR agonist-2
COc1ccc(Oc2nccc(OC)c2C#N)cc1	i	43	i	i	i	i	i	i
CC1CCC2C(=O)N(c3cccc(C(=O)Nc4ccc(F)cc4)c3)C(=O)C2C1 (configuration not stated)	i	56.9	i	i	i	i	i	i
O=c1c2ccccc2c(/C=N/NS(=O)(=O)c2ccccc2)c(O)n1-c1ccccn1	i	i	i	i	i	32	i	i
CCOC(=O)CN1N=C(c2ccc(Cl)cc2)CCC1=O	i	41.0	i	i	i	i	i	i
O=C(COC(=O)c1ccc(O)cc1)Nc1ccc(Cl)cc1	i	i	i	i	i	i	nt	nt
CC(=O)c1c(C)[nH]c(C(=O)CN2CCN(S(=O)(=O)c3ccccc3[N+](=O)[O-])CC2)c1C	i	45.3	i	i	-30.6	i	i	i
CNC(=O)C(=O)Nc1c(C)cc(C)cc1C	i	41	i	i	-36	i	i	i
Cc1ccc(C(=O)NCCc2csc(-c3cccc(F)c3)n2)cc1C	i	i	i	i	i	i	nt	nt
CN1CCN(NC(=O)NC2CCCCC2)CC1	i	41.1	i	i	-39.0	i	i	i
Cc1ccc([N+](=O)[O-])cc1-c1ccc(/C=C(\C#N)c2[nH]nc(N)c2C#N)o1	i	i	i	i	i	i	nt	nt
CC1c2ccsc2CCN1S(=O)(=O)c1ccccc1 (configuration not stated)	i	i	i	i	i	i	nt	nt
COc1ccc(NC(=O)CCNC(=O)N2CC(=O)Nc3ccccc32)cc1OC	nt	nt	nt	i	nt	nt	nt	nt
CCc1cc(C(=O)N2CCCC(CCC(=O)N3CCN(c4ccccn4)CC3)C2)no1 (configuration not stated)	i	42	i	i	i	i	i	i
Cc1cccc(C2C=C(c3ccc(F)cc3)Nc3nc4ccccc4n32)c1 (configuration not stated)	i	i	i	i	i	i	nt	nt
C=CCOc1ccc(C2C(C(=O)c3ccco3)=C(O)C(=O)N2c2nnc(C)s2)cc1 (configuration not stated)	i	i	57	i	i	40	i	i
Cn1c(-c2cccc(F)c2)nc2c1c(=O)[nH]c(=O)n2Cc1ccccc1	i	49.0	i	i	i	i	i	i
Cc1ccc(C)c(NC(=O)NNC(=O)CCc2ccccc2)c1	i	i	i	i	i	i	nt	nt
NC(=O)c1ccc(N2CCC(C(N)=O)CC2)c([N+](=O)[O-])c1	i	i	i	i	i	i	nt	nt
CC(=O)c1ccc(C2C=CC(Oc3ccc(-c4ccccc4)cc3)C(CO)O2)cc1 (configuration not stated)	nt	nt	nt	i	nt	nt	nt	nt
O=C(Nc1ccccn1)N1CCOCC1	i	48	i	i	i	i	i	i
Cc1ccc(NC(=O)CSc2nc(N)cc(=O)[nH]2)cc1S(=O)(=O)N1CCOCC1	i	i	i	i	i	i	nt	nt
O=C(Nc1ccccc1)C(=O)c1c[nH]c2ccccc12	i	49.7	i	i	i	i	i	i
COc1cccc2c(=O)c3ccoc3n(C)c12	i	42.2	i	i	i	i	i	i
COc1ccc(NC(=O)c2ccc(-c3nn(C)c(=O)c4ccccc34)cc2)cc1	i	44	i	i	i	i	i	i
COc1ccccc1C/C(N)=N/OC(=O)c1cccs1	i	47	i	i	i	i	i	i
SMILES	D1 PAM	TRHR enhancer-1	D1 ag	Glioma ERSR ind	D1 antag	TRHR agonist-1	TRHR enhancer-2	TRHR agonist-2
O=C(Nc1ccc(NC(=O)c2cccs2)cc1)c1ccco1	i	i	i	i	i	i	nt	nt
CCCN1CC(=O)N2C(c3cccc(OC)c3OC)c3[nH]c4ccccc4c3C[C@H]2C1=O (some centres not stated)	i	i	i	i	i	i	nt	nt
CC(=O)Nc1ccc(S(=O)(=O)NCCC(=O)OCC(=O)N2CCN(C(=O)c3ccco3)CC2)cc1	i	46	i	i	i	i	i	i
Cc1ccc(Cn2ccc(C3CC3)n2)cc1	i	51	i	i	i	i	i	i
Cc1ccccc1-c1nc(CN2CCC(C(=O)NCCCN3CCCC(C)C3)CC2)c(C)o1 (configuration not stated)	i	i	i	i	i	i	nt	nt
COc1ccc(C(C)(C)C)cc1NC(=O)c1ccc[n+]([O-])c1	i	53	i	i	i	i	i	i
CCN(c1ccccc1)S(=O)(=O)c1ccc(OC)c(N=N/C(C(=O)Nc2ccccc2)=C(/C)O)c1	i	i	i	i	i	i	nt	nt
CCc1ccc2nc(N3CCC(C(=O)O)CC3)sc2c1	i	i	i	i	i	i	nt	nt
CCOCC(=O)Nc1ccc(C)c(Cl)c1	i	62	i	i	i	i	i	i
CN(C(=O)c1ccncc1)c1nnc(-c2ccccn2)s1	i	i	i	i	i	i	nt	nt
COc1ccccc1-n1cnnc1SCC(=O)NC1CCCCC1	i	i	i	i	i	i	nt	nt
CC(=O)c1cc2c(cc1NC(=O)CSc1nc3ccccc3o1)OCO2	i	i	i	i	-35	i	nt	nt
COc1ccc(NC(=O)c2ccc3nc(C)sc3c2)cc1	i	57	i	i	i	i	i	i
COc1ccc(CCNC(=O)C2CCN(Cc3nc(-c4ccccc4C)oc3C)CC2)cc1OC	i	i	37	i	-40	i	nt	nt
CN(C)CC/C=C1\c2ccccc2COc2ccccc21	i	i	i	i	-78.8	i	nt	nt
COc1cc2c(c(OC)c1OC)-c1c(cc3c(c1OC)OCO3)C[C@H](C)[C@@](C)(O)C2	i	i	i	i	i	i	nt	nt
CCN(C(=O)Cn1nc(C(=O)O)c2ccccc2c1=O)C1CCCCC1	i	44.2	i	i	i	i	i	i
COc1ccccc1NC(=O)CSc1nnc(CC(=O)Nc2ccccc2)n1C	i	i	i	i	i	i	nt	nt
O=[N+]([O-])c1cc(-c2csc(NCCc3nc4cc(Cl)c(N5CCCCC5)cc4n3CCCO)n2)ccc1Cl	nt	nt	nt	i	nt	nt	nt	nt
Cc1cccc(NC(=S)NC2CC3CCC(C2)N3Cc2ccco2)c1C (configuration not stated)	i	i	i	i	i	i	nt	nt
